# Test results as given in PubChem BioAssay AID1347426 (Functional Genomics Laboratory (NCATS/FGL), 2020).
# About 1,400 (4.5%) of roughly 31,000 sequences were called active. The sample as a whole holds a higher share of actives than the screen did. Unmarked numbers belong to inactive results.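 Rule for the calls: active = median seed-adjusted z-score above 1 or below -1; inactive = the rest.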
# Experiment: Novel Modifiers of Survival Motor Neuron (SMN) Protein: Gene Identification via Genome-wide siRNA Screen;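 note: luminescence tracks full-length SMN protein made from the SMN2 reporter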
# Details: HEK293T SMN2-luciferase reporter, siRNA knockdown, 72 h; actives lie on both sides
# In short: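 Each of three siRNAs per gene is reverse-transfected (1 pmol) into reporter HEK293T cells whose luciferase output tracks SMN protein level. After 72 h culture, ONE-Glo luminescence is control-normalized, log10-transformed and MAD-standardized; Common Seed Analysis deprioritizes seed-driven hits.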
row,Sequence,median seed-adjusted z-score
1,GCUCCACACUGAUGAAUCATT against ZNF250,-0.00985
2,AGCUCAAGAAGUACACCAATT against CHST12,0
3,GGACCUUUUUGUUAAGUCATT against RASD1,0.674
4,GUAUAGGGCCUGUAAGUUUTT against LANCL1,0
5,CAUCAGGAAUGGAAUUACATT against SKIL,-0.868
6,CUACCGAUGCUGAAAGACATT against PGM3,-0.527
7,CAACAACUAUGACCCAGGATT against CHRNE,0.349
8,GCAUACGAUUUUAAGCGGATT against PTEN,-0.408
9,CGUGGUACCAGACAUCUGATT against CCL17,0.178
10,UGGUCGUUAUGGUCCUAUATT against FUSIP1,0.865
11,CCAUGCUCCAGUUAUCUUUTT against SLC10A6,-0.803
12,CCACUAAAGGAUCAACGUATT against PHKB,-0.142
13,GAUCAUUGAGAACACGUAUTT against RNF121,-0.53
14,CAACGGUAAUUAUCAGUCATT against FABP7,0.562
15,GGAGCUACUUUGACUCACUTT against KCNK13,-0.0924
16,AGAUGUACAACGACCCAAATT against AGBL4,0.487
17,AGCUAACAGCGGCUCAAGATT against NR1H2,0.069
18,GCAUUGAAACGAAUGGGAATT against UBA5,-0.105
19,CGACGGUGGAAGACACCUATT against DIRAS2,-1.25 (active)
20,GGGAGGAUUUGAUCGGACATT against SPEN,-1.69 (active)
21,AGUCAGAGUUGAACAGGUATT against AREG,0.104
22,AGACCACCUUCAUCCGACATT against EHD1,-0.616
23,CGACCCUUGAAGUUCAAUATT against EFTUD2,-1.25 (active)

row,Sequence,median seed-adjusted z-score
1,GGCAUGAAUUUGAACUGUATT against CA8,0.172
2,GCUCAUAAAUGAGAAGCUATT against PCDHB16,-0.523
3,ACAUCCGAGUUUAUCCUGATT against SFRS9,-0.144
4,GGUUGAUGCAGACAACAAATT against LGTN,0.491
5,GGAUAAUACAGUUCGAUUATT against TAF5,-0.192
6,GGAUUAAAGAGAAGAUCUATT against ERH,-1.25 (active)
7,UGGUGUCGCUGGAGAAGUATT against GPX7,-0.971
8,GCUUUGAUGUGAUUCACCUTT against PRKAG3,-1.03 (active)
9,GUUUGAUGGUGAUAAGAAATT against PGD,-1.55 (active)
10,CCUUGACCAUGAAAAAGAATT against ZNF704,-0.15
11,GCCUCACAUUUUCUAAUGATT against RRM2,-3.84 (active)
12,GGCUUUUGCCCUAUCCAUUTT against WNK4,0.385
13,GGCGAAGAGGGAUCAAGUATT against ZNF24,0.388
14,AAGACAUACCGACCUCUUATT against PPIL3,0.282
15,GGAUUCAUGAGUCUAUAUATT against SLC25A27,0.0916
16,CAAUAUUCCGUACAUAGAATT against MRAS,0.032
17,GCAGGAUGCUGUCAACAUATT against PSMD4,1.46 (active)
18,GCAGUUUCAGGGUAUGAAATT against LGMN,0.391
19,CUAUAACUGUUCGUGCUUATT against USP47,0.3
20,GCCUUUCAUCAGAUCUUCUTT against DBX1,0.0137
21,GAACCAUACAUACUACAGATT against WDR31,0.796
22,CCACUAAACUGCGAGAGAATT against CEBPD,-0.101
23,CAACUAAUUUCUAAUCGUUTT against ADAD1,-0.0795

row,Sequence,median seed-adjusted z-score
1,CAGUAUCCAUGGUGAUCUATT against ZP2,0.0455
2,GGAAGGUGAUUGAUCCUAATT against HNRNPD,0.504
3,CUCCUGAGAUAAUAAUGAATT against RFC3,0.733
4,GCAAUGAACUCAACAGCUATT against ANGPTL7,0
5,GGUCAAACAAUGUCGCUUUTT against COPB2,-0.61
6,AGGAGUCCCUAAUGCUACATT against TRIM74,0.0932
7,GCCUACAAGCAGAUUCAAATT against PTRH2,0.0467
8,CGGCCUUCAUCGCAGUACATT against SLC7A5,0.00397
9,GGUUCUCUUGCAUUACUUUTT against GLP2R,0.492
10,GCAAGUUGGAGAACGAGUATT against MED8,-1.61 (active)
11,GCCACGAAAAUCAAUGAGATT against EDF1,0.0783
12,CGUGGAAGGUGAGUAAUAATT against ZBTB40,0.187
13,GGCAGUUAAUGGAACAAUUTT against MTMR7,-0.207
14,GAACUUUCCUGUUACCUUUTT against CD81,0
15,CCAUCAAUGCGGCUCAUGUTT against TUFM,1.07 (active)
16,CAUCAAUGAGGUAUACUAUTT against DYRK1B,0.29
17,GGAACAAGAGUGGACGGAATT against PIAS3,-0.216
18,CAGUCUUUAUGCAAUGGAATT against TYR,0.131
19,GAACAACACCAACAUAAGATT against SMOC1,0.0453
20,GGAGAGUUAAGAUCAAUGUTT against KCNB2,1.22 (active)
21,CUGACAGUGUGGAUCGAUATT against COL12A1,0.00422
22,AGGUCUCAGAUGAAGCGGUTT against PPM1B,0
23,CCCUUACCCAAAACGAGAATT against CDK8,-1.47 (active)

row,Sequence,median seed-adjusted z-score
1,GCCCUGGGUGGAUACUUGATT against PIM3,-1.01 (active)
2,GGGUUUGCACUGAAACGAATT against CIR,-0.197
3,UAAUCAAGCUGAAAACAGATT against TRYX3,2.3 (active)
4,CCAUGUCUUUCUAUCGCAATT against PLD2,-0.743
5,GGUGCUGAAUGUGGAGUAATT against DNAJC3,0.502
6,GCUUCGUGCUAGAUAAAGATT against NOP14,-0.344
7,CGAAGAAUCUUCCGAAGAATT against EIF2AK1,-0.546
8,GAAGCUACAUGGGAAGUGUTT against SIRT7,-0.427
9,GCACUUUAGAAUCACACGATT against TRMT6,0.069
10,GCAAGUUGGAAGACCGGAATT against XPO5,-0.031
11,GCACGAGCCUUUCUCCAGUTT against RNASE7,1.07 (active)
12,GGAUUCUUGUUGGACUAAUTT against RHBDD1,0.00277
13,GGAUGUCACUGUUUCUGGATT against CLIC6,-0.00828
14,CGGGAACUAUCCAAACAAUTT against DMBT1,-0.131
15,CUGAUUCAAGAGAAGAUUATT against SMARCAL1,-0.145
16,GCAUGACGACUGAACUGAUTT against MDH1B,-1.13 (active)
17,CAUCUGAUCCGGGAAAUCATT against GALNT14,0
18,AUACUGACUUCAUAGAAAATT against RGS2,0.00236
19,GAACUAGGAGAUACAAUAUTT against ELOVL6,0.742
20,GCUAACUACCAAGUCCUAATT against SLC8A1,0.221
21,CCGUCAAAGUGAUCAACAATT against IKZF3,0.0181
22,CGACUUCUCAGAAGGCAGATT against GATA4,-0.24
23,GGAGAUACAUCACCGAGAATT against ELMO3,-0.0898
